# Results from article PMC5540273 (PLoS ONE, 2017).
# Legend:
# Conditions in all cases: concentration: 1 μM, replicates: in singlicate; n = 1
# MRCKB = test system: T1, MRCKB
# T1 construct: gene CDC42BPB
# MST1R = test system: MST1R
# MST1 = test system: T2, MST1
# T2 construct: gene STK4
# MST2 = test system: T3, MST2
# T3 construct: gene STK3
# MST3 = test system: T4, MST3
# T4 construct: gene STK24
# MST4 = test system: MST4
# MTOR = test system: MTOR
# MUSK = test system: MUSK
# MYLK2 = test system: MYLK2
# MYLK4 = test system: MYLK4
# 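Also: KINOMEscan kinase panel screen.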
SMILES,%Inh (MRCKB) [%],%Inh (MST1R) [%],%Inh (MST1) [%],%Inh (MST2) [%],%Inh (MST3) [%],%Inh (MST4) [%],%Inh (MTOR) [%],%Inh (MUSK) [%],%Inh (MYLK2) [%],%Inh (MYLK4) [%]
COc1cc(OC)cc(-c2cc3cnc(N)nc3nc2NC(=O)NC(C)(C)C)c1,0,0,0,1,0,0,58,0,13,11
Cc1nc(N(C)[C@H]2CN(C(=O)CC#N)CC[C@H]2C)c2cc[nH]c2n1,0,3,0,37,8,0,25,0,0,0
CCCNC(=O)Nc1ccc(Oc2ncnc3ccn(C)c23)cc1,0,12,0,0,4,0,8,0,11,21
COc1cc2ncn(-c3cc(OCc4ccncc4)c(C(N)=O)s3)c2cc1OC [GSK336313],0,34,0,0,0,0,28,93.6,21,36
O=C(Nc1n[nH]c2nc(-c3ccccc3)c(Cl)cc12)C1CC1 [SB-734909],6,0,12,50,0,37,19,19,93.2,33
O=C(Nc1n[nH]c2cc(-c3ccccc3F)ccc12)C1CC1 [SB-733371],0,0,1,0,0,0,0,1,90,4
Cn1c(=O)c(F)c(Nc2ccc(I)cc2F)c2c(=O)n(OC[C@H](O)CO)cnc21,0,0,19,0,0,0,0,8,1,0
CC(C)(C)c1ccc(C(=O)Nc2cn3cc(-c4ccccc4)ccc3n2)cc1,0,26,0,43,0,0,45,0,34,0
COc1cc(Nc2nccc(N3CCC(NC(=O)C4COc5ccccc5O4)C3)n2)cc(OC)c1OC (stereo not drawn) [GSK1379761],0,8,6,0,0,0,34,0,6,0
Cl.NS(=O)(=O)c1cccc(Nc2cc(-c3ccc(F)cc3)n[nH]2)c1 [GW824645],0,0,29,14,0,9,39,0,9,12
Cc1nnc(-c2ccc(C)c(-c3ccc(C(=O)O)cc3)c2)o1 [GW608005],0,17,0,0,0,0,0,5,2,3
COc1cc2ncn(-c3cc(OCc4ccncc4Br)c(C(N)=O)s3)c2cc1OC [GW854278],0,74,0,23,34,24,9,4,0,70
O=C(NCCNc1ccnc(Nc2ccc(F)cc2)n1)Nc1ccc2c(c1)OCO2 [GSK1379882],0,6,0,22,11,0,11,0,15,9
CCCC(=O)Nc1n[nH]c2ncc(-c3cccc4ccccc34)cc12 [SB-642057],17,18,5,0,6,0,17,11,9,0
C[C@@H]1CC[C@H](C(=O)NC2CCCCC2)CN1c1cc(-c2ccc3c(N)n[nH]c3c2)nc(N)n1 [GSK2291363],15,50,12,0,14,0,18,21,11,23
CN1C(=O)C(Nc2ccccc2)=C(c2ccccc2)C1=O [SB-300079],0,0,0,0,0,0,26,0,5,28
Nc1nc(N)c2nc(-c3ccccc3)[nH]c2n1 [SKF-12778],0,0,4,32,13,10,26,18,2,1
CCS(=O)c1ccc(-c2coc3ccc(-c4nnc(C)o4)cc23)cc1 (stereo not drawn),0,15,33,0,17,0,2,0,5,4
O=C(Nc1ccc2c(c1)OCO2)NC1CCN(c2ccnc(NCc3ccc(F)cc3)n2)CC1 [GSK1379859],0,17,5,47,0,0,8,0,0,0
COc1cccc(-n2cnc3c(N)ncnc32)c1 [SKF-97416],0,5,0,0,6,28,19,5,6,26
CCC(=O)c1c(-c2ccccc2)c2cc(Cl)ccc2c(=O)n1Cc1cc(S(C)(=O)=O)n(CC(F)F)n1,0,31,0,0,0,0,7,0,47,1
COc1cc(Nc2ccnc3ccc(C(F)(F)F)cc23)cc(OC)c1OC [GW577382],6,34,13,5,4,0,21,8,4,10
Fc1cccc(CSc2nnc(-c3ccc4c(c3)CCO4)o2)c1,0,35,3,0,0,0,36,0,11,0

SMILES,%Inh (MRCKB) [%],%Inh (MST1R) [%],%Inh (MST1) [%],%Inh (MST2) [%],%Inh (MST3) [%],%Inh (MST4) [%],%Inh (MTOR) [%],%Inh (MUSK) [%],%Inh (MYLK2) [%],%Inh (MYLK4) [%]
Nc1ncnc2c1ncn2-c1cccc(F)c1 [SKF-97560],0,0,0,50,0,37,14,0,0,11
COc1cccc(C2=C(N(C)c3ccccc3)C(=O)NC2=O)c1 [SB-334865],0,10,5,0,0,0,19,2,9,0
Cl.c1ccc(Cn2cnc3cc(Nc4ncnc5ccccc45)ccc32)cc1 [GW272142],0,40,0,0,0,0,28,29,0,6
COc1ccc(CNC(=O)NC2CCN(c3ccnc(Nc4ccc(F)cc4)n3)C2)cc1 (stereo not drawn) [GSK1379706],12,41,0,9,6,0,28,4,6,17
Nc1nccc2scc(-c3ccc4c(c3)CCN4C(=O)Cc3ccccc3)c12 [GSK2576924],0,17,37,0,1,0,14,13,11,9
Cc1cccc(-c2cc(-c3c[nH]nc3-c3ccccn3)ccn2)c1 [GW679395],0,60,0,0,4,0,10,0,0,2
COc1cc2nccc(Nc3cccc(Oc4ccccc4)c3)c2cc1OC.Cl [GW284543],0,18,1,47,0,0,15,6,0,0
Cc1c(Cn2c(C)nn3c(=O)cc(N4CCO[C@H](C)C4)nc23)cccc1C(F)(F)F [GSK2373690],0,41,2,7,0,0,57,28,2,99.8
COc1ccc(Nc2nccc(N3CCC(NS(=O)(=O)c4ccc(NC(C)=O)cc4)C3)n2)cc1 (stereo not drawn) [GSK1379729],15,25,7,0,0,9,43,18,29,1
Cc1ccc(-c2ccc3c(ccc4sc5c(c43)NC[C@@H](C)N=C5N(C)C)n2)cn1,3,13,0,0,1,0,31,0,0,100
COC(=O)c1c(-c2ccccc2)c2cc(Br)ccc2c(=O)n1Cc1ccc(NC(=O)CCC(=O)O)cc1,0,43,12,27,7,0,32,0,0,1
Nc1n[nH]c2ncc(-c3ccccc3)cc12 [SB-517081],0,41,0,0,0,0,7,28,15,61
FC(F)(F)c1ccc(-c2ncn(CCCN3CCOCC3)c2-c2ccncc2)cc1 [SB-217780],6,28,28,59,35,0,12,0,0,4
Cc1nn2c(=O)cc(N3CCOCC3)nc2n1Cc1cccc(Cl)c1Cl [GSK2342769],0,13,0,4,0,0,45,18,0,4
Cc1nnc(-c2ccc3ncn(-c4ccc(S(C)=O)cc4)c3c2)o1 (stereo not drawn),0,2,0,30,50,0,8,9,11,7
COc1ccc(-c2coc3ccc(-c4nnc(SCc5cccc(C#N)c5)o4)cc23)cc1,0,33,15,13,25,0,0,18,7,0
Cc1cccc(-c2nc(Nc3ccc4c(cnn4C)c3)c3ccccc3n2)n1 [GW876731],34,0,0,0,0,9,0,2,0,33
COc1ccc(-c2cc3c(C)nc(N)nc3n([C@H]3CC[C@H](OCCO)CC3)c2=O)cn1,0,0,6,0,23,0,96.3,0,2,7
COC(=O)c1c(-c2ccccc2)c2cc(C)ccc2c(=O)n1Cc1ccccc1,0,31,0,21,0,0,0,12,0,0
CN1C(=O)C(Nc2cc(Cl)c(O)c(Cl)c2)=C(c2ccc(Cl)cc2)C1=O [SB-404321],0,0,0,33,0,0,2,0,11,0
COc1ccc(-c2cc3c(C)nc(N)nc3n([C@H]3CC[C@H](O)CC3)c2=O)cn1,30,0,0,0,2,0,99,0,4,0
COc1cc2nccc(Nc3ccc(OCc4ccc(NC(C)=O)cc4)cc3)c2cc1OC.Cl [GW440135],0,12,0,20,0,1,15,3,0,0
COC(=O)c1c(-c2ccccc2)c2cc(Br)ccc2c(=O)n1Cc1ccc(S(C)(=O)=O)cc1,0,43,10,32,5,0,28,7,0,2

SMILES,%Inh (MRCKB) [%],%Inh (MST1R) [%],%Inh (MST1) [%],%Inh (MST2) [%],%Inh (MST3) [%],%Inh (MST4) [%],%Inh (MTOR) [%],%Inh (MUSK) [%],%Inh (MYLK2) [%],%Inh (MYLK4) [%]
OCCCNc1nccc(-c2c(-c3cccc(C(F)(F)F)c3)nn3cc(C(F)(F)F)ccc23)n1 [GW630813],0,17,9,0,25,0,1,0,0,0
COc1cc2ncn(-c3cc(OCCCc4ccccc4)c(C(N)=O)s3)c2cc1OC [GSK205189],0,14,0,0,11,0,1,50,8,65
O=C(NCc1cccs1)c1cc(C(=O)c2c(Cl)cccc2Cl)c[nH]1 [GW823670],0,0,15,0,0,0,0,2,0,4
CCS(=O)(=O)c1ccc(OC)c(Nc2ncc(-c3ccc(F)cc3)o2)c1.Cl [GW591947],0,33,0,2,0,0,5,2,2,0
O=c1cc(N2CCOCC2)nc2n(Cc3ccc(F)c(Cl)c3)ccn12 [GSK2297099],0,13,0,16,0,0,12,5,0,3
Cc1ccccc1COc1cc(-n2cnc3cc(Cl)ccc32)sc1C(N)=O [GW813349],0,0,0,12,0,0,18,0,0,24
COc1cc(Nc2nccc(N3CCC(NC(=O)C(C)c4ccc(Cl)cc4)C3)n2)cc(OC)c1OC (stereo not drawn) [GSK1379757],0,37,8,5,0,0,36,0,0,0
CN(C)c1cc(-c2ccc3c(N)n[nH]c3c2)nc(N)n1 [GSK2219329],0,18,1,0,5,0,1,0,9,0
CCC(=O)c1c(-c2ccccc2)c2cc(Cl)ccc2c(=O)n1Cc1cc(S(C)(=O)=O)n(CC(N)=O)n1,0,0,0,0,0,0,40,0,0,0
Nc1n[nH]c2nnc(-c3ccccc3)c(-c3ccccc3)c12 [GW554060],0,40,0,0,0,0,12,20,0,1
CCn1c(-c2ccoc2)nc2cnccc21 [SB-733887],0,0,0,0,0,0,29,2,18,0
CCc1nc(-c2cccc(C)c2)c(-c2ccncc2)s1,0,0,0,8,8,0,34,5,5,0
COc1ccc(-n2cnc3c(N)ncnc32)cc1 [SKF-97236],1,0,24,13,6,0,16,12,52,0
CCn1c(-c2nonc2N)nc2ccccc21 [SB-693162/GW549034],0,0,0,34,11,0,0,42,0,0
COc1cc2ncn(-c3cc(OCc4ccc(S(C)(=O)=O)cc4)c(C(N)=O)s3)c2cc1OC [GW869979],0,0,0,44,7,14,6,0,0,8
O=C(Nc1n[nH]c2nc(-c3ccccc3)c(Br)cc12)C1CC1 [SB-708998],0,100,18,7,0,0,16,0,95.7,0
Cc1ccc(Oc2ccc(Nc3ncnc4cc[nH]c34)cc2C)cn1,0,35,0,15,3,0,0,0,18,19
Nc1ncnc2c1ncn2-c1cccc2ccccc12 [SKF-97184],0,6,7,0,0,0,28,0,0,4
COc1cccc(C2=C(Nc3cccc(C(=O)O)c3)C(=O)NC2=O)c1 [SB-390770],18,2,28,25,0,0,29,15,38,0
CCc1ccc(-c2ccc3c(c2)-c2nn(C)cc2S(=O)(=O)N3C)cc1,0,0,0,0,0,0,23,1,0,6
Nc1ncnc2c1ncn2-c1ccc(Cl)cc1 [AH2635],0,17,2,0,0,0,11,0,14,8
Cc1cc(Nc2nc(-c3cccc(C)n3)nc3ccccc23)ccn1 [GW872411],0,0,0,0,0,0,73,9,0,26
Nc1nc(-c2ccccc2F)c(-c2ccnc3ccccc23)s1 [GW560459],0,33,8,0,7,0,21,0,8,1
